Bioassay records (PubChem)
NR3A LBD binder = modulates the human NR3A ligand-binding domain; NR3A LBD differential scanning fluorimetry, Tm shift; 0% = protein alone, 100% = glycine-bound protein; AID 1259313; 340,000 tested, 2.5% active; Tm shift relative to glycine control, % at 25 µM;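 active = melting temperature shift of at least 10% of the positive control shift, at one fixed dose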
CSC inhib = cancer stem cell inhibition; cancer stem cell-like cells viability, luminescence; inhibition, % at 7.5 µM; 300,000 tested, 1.1% active; in the data active = inhibition above about 75%; tested in HMLE shEcad cells
Beta apoptosis = blocks beta cell apoptosis. INS-1E cytokine-induced death, ATP luminescence, 48 h; percent of positive-control rescue, neutral wells zero. protection from apoptosis, % (no concentration beside the values). 300,000 tested, 0.8% active. AID 435005;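 active = Every replicate reaches about 75%, or at least half do and their mean reaches it too, limit read from the data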;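 note: 0% = cytokine-treated negative control wells and 100% = positive control rescue; higher means more ATP so stronger rescue from cytokine killing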
Gli-Sufu antag = antagonists of Gli-Sufu signaling; inhibition, % at 5 µM; 340,000 tested, 0.74% active; Sufu-KO-LIGHT fibroblasts, Gli luciferase reporter luminescence;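 active = inhibition above about 55%, limit read from the data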;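 note: 0% = DMSO-treated cells and 100% = wells with medium but no cells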
Mdm2 MdmX PPI = human Mdm2/MdmX binding inhibition; SaOS-2 split-luciferase Mdm2/MdmX complementation, luminescence; inhibition, % at 8 µM; 330,000 tested, 3% active; O15151+Q00987;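 active = inhibition of at least 50% at 8 µM in the primary screen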
MPTP inh = blocks calcium-induced mitochondrial swelling; isolated mouse mitochondria, Ca2+ swelling absorbance, 30 min; inhibition, % at 10 µM; 360,000 tested, 1.4% active;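 active = inhibition of 50% or more, scaled per plate between neutral and stimulator controls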;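 note: 0% = DMSO wells given calcium and 100% = 1 mM EGTA wells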
An asterisk follows results filed as active; / = no result given. In the library only some 6.6% were active in any assay of this set; here they are far more common.

SMILES	NR3A LBD binder	CSC inhib	Beta apoptosis	Gli-Sufu antag	Mdm2 MdmX PPI	MPTP inh
COc1ccc(CNC(=O)CN(c2ccc(C)cc2)S(=O)(=O)c2c(C)nn(C)c2C)cc1	1	5	6	5	9	0
COc1ccc(-c2cc(-c3ccc(Cl)cc3)n[nH]2)c(O)c1	49*	28	5	-30	-218	8
O=C(CN1C(=O)/C(=C2\SC(=S)N(CCS(=O)(=O)O)C2=O)c2ccccc21)Nc1cccc(Br)c1	12*	-4	-4	-7	/	2
Cc1occc1C(=O)Nc1ccc2ccccc2c1	24*	-3	-8	-2	-225	-4
O=c1cc(N=Nc2ccc(Cl)cc2)[nH]c(=O)[nH]1	3	116*	10	/	/	0
CN(c1nc2ccccc2[nH]c1=O)C1CCCCC1	0	10	22	57*	6	4
O=S1(=O)CC(N2CCN(CC3CC3)CC2)CN1C1CCCCC1 (stereo unspecified)	/	/	/	/	/	0
COc1ccc(S(=O)(=O)Nc2cccc(F)c2)cc1C	0	4	-5	-2	3	0
N#Cc1ccc(/C=C/C(=O)c2ccccc2)cc1	12*	35	7	-5	35	0
Cc1ccc(OCC(=O)Nc2cc(NC(=O)COc3ccc(C)cc3)cc(C(=O)O)c2)cc1	1	-7	-12	-9	32	0
Cc1ccc(O)c(NC(=O)c2cc(-c3ccc(F)cc3)on2)c1	217*	-4	0	-1	17	-1
O=C1C=C(N2CCCCC2)c2ccccc2C1=O	1	97*	117*	2	42	12
Nc1cc(-c2ccc(OC(F)(F)F)cc2)nn1-c1ccc(Cl)c(Cl)c1	24*	82*	-10	-12	0	25
CCc1ccc(CN(C)CC(=O)Nc2ccccc2[N+](=O)[O-])cc1	19*	4	-1	4	-2	-2
Cc1ccc(N(C(=O)CCl)C(C(=O)NC2CCCCC2)c2cccnc2)cc1C (stereo unspecified)	7	88*	1	93*	/	/
Cc1cc(F)ccc1C(O)c1ncc(-c2cccc(F)c2)[nH]1 (stereo unspecified)	/	/	/	/	/	-1
CCCCCSc1nc(N2CCOCC2)c2c(c1C#N)CC(C)(C)OC2	23*	-10	-4	10	3	14
CCCCN(Cc1cc2cc(OC)ccc2[nH]c1=O)C(=O)c1ccccn1	13*	-1	-8	3	20	1
Nc1nonc1-c1nc2ccccc2n1CC(=O)NC1CCCC1	2	-6	-15	1	-4	-2
CCn1nc(C(=O)Nc2nc(-c3ccccn3)cs2)c2ccccc2c1=O	-1	/	32	-15	42	0
COc1ccc(C(=O)N[C@H](C(=O)NCc2ccco2)C(C)C)cc1	0	9	0	-4	-4	2
O=S(=O)(Nc1cccc(-c2ccc3nncn3n2)c1)c1cc(F)ccc1F	-2	/	-8	-3	15	-2
COc1ccc(C(=O)N(C)c2ccccc2C(=O)NCCc2ccccc2)cc1	5	-12	89*	6	39	-1
Cc1cc(C)n(C(=O)CNC(=O)/C=C/c2ccccc2)n1	0	-12	-2	-2	-17	1
O=C(Nc1cccc([N+](=O)[O-])c1)C(=O)N1CCCCC1	-2	2	1	-40	-36	4
SMILES	NR3A LBD binder	CSC inhib	Beta apoptosis	Gli-Sufu antag	Mdm2 MdmX PPI	MPTP inh
CCCSc1nnc(CSc2nc3ccccc3s2)n1-c1ccccc1	-4	86*	44	11	7	35
C[N+](C)(C)C(Cc1ccccc1)C(=O)[O-] (stereo unspecified)	1	-2	/	0	-36	1
COc1ccc(-c2c[n+]3c(n2-c2c(C)n(C)n(-c4ccccc4)c2=O)CCCCC3)cc1	-5	-9	-4	-1	-1	-2
CC(/C=N/n1c(C2CCCCC2)n[nH]c1=S)=C\c1ccccc1	-13	98*	17	-4	9	13
CCc1ccc(NC(=O)C2CC(=O)Nc3ncnn32)cc1 (stereo unspecified)	21*	-12	/	-5	-10	0
CCOC(=O)c1sc(-c2ccccc2)cc1NC(=O)Nc1ccccc1	16*	66	-1	24	/	8
COc1cc(NC(=S)NC2CC(C)(C)NC(C)(C)C2)c(OC)cc1Cl	0	-4	-3	-7	19	-3
O=C(NCc1cccnc1)c1ccc(NC(=O)c2ccco2)cc1	-1	0	/	-6	29	-2
CC(C)(O)c1ccccc1CC[C@@H](SCC1(CC(=O)O)CC1)c1cccc(/C=C/c2ccc3ccc(Cl)cc3n2)c1	0	97*	-3	-20	19	4
O=C(CSc1nc(-c2ccc(Cl)cc2)[nH]c(=O)n1)Nc1cccc(Cl)c1	12*	49	-11	12	11	38
O=C(NN=Cc1ccc(N2CCOCC2)s1)c1ccc([N+](=O)[O-])cc1	3	-10	1	-2	33	3
O=C(COC(=O)/C=C/c1cc(Br)ccc1F)Nc1ccc2[nH]c(=O)[nH]c2c1	10*	-11	-3	-1	28	-2
Cc1ccc(C(=O)NCC(=O)Nc2ccc(C)c(S(=O)(=O)Nc3ccc(Cl)cc3)c2)s1	11*	/	-2	-2	-7	-1
CCOC(=O)c1c(C)[nH]c(C(=O)OCC(=O)N(CC(C)C)C2CCS(=O)(=O)C2)c1C (stereo unspecified)	-3	/	-2	-7	-16	0
COc1cc(/C=N/NC(=O)c2cc(-c3cccc(Br)c3)nc3ccccc23)cc(OC)c1O	13*	19	14	1	16	5
O=C(CN1CCN(C(=O)CCC(=O)N2CCC(c3ccccc3)=N2)CC1)Nc1ccc(F)cc1	18*	/	/	-6	-6	0
CCCCNC(=O)C1(C)CCCCN1Cc1ccccc1-c1ccccc1 (stereo unspecified)	/	/	/	/	/	-2
Cc1nn(-c2ccccc2)c(Cl)c1C(=O)NNC(=O)c1ccccc1O	-1	35	43	-10	27	0
CCN(CC)c1ccc(NC2=C(Cl)C(=O)c3ccccc3C2=O)cc1	-1	106*	1	-40	/	4
CCOC(=O)c1ccc(NC(=O)CSc2nc(=O)n(CCN3CCOCC3)c3c2CCC3)cc1	-2	12	1	40	0	0
O=C(Nc1ccc2ccccc2c1)c1cccc([N+](=O)[O-])c1	30*	2	-32	13	-39	1
O=C(O)c1cccc2c1C(=O)c1ccc(Cl)cc1S2(=O)=O	2	1	1	8	0	1
C#CCN1C(=O)S/C(=C/c2cc(C)n(CC)c2C)C1=O	33*	12	-4	-118	-227	1
